The record followed here is PubChem BioAssay (NCATS).

Records with an inconclusive call do not appear. Calls of active or inactive are those of the source. Unless noted, the call rests on the fitted dose curve; in most records, active means well fitted inhibition curve with a large enough effect; inconclusive means small, poorly fitted or top-dose-only effect; inactive means flat fitted curve, though single readings scatter.

Assay [1] is described as follows: S16 Schwann cell PMP22 intronic element beta-lactamase assay (AID 624044; calls by dose curve; further: nearly all actives have a fitted effect of over 15% in size). To be noted: S16 rat Schwann cells, PMP22 element beta-lactamase FRET, 24 h; ratio activity, negative = inhibition: at 38.3 µM (top of the series). Put shortly:
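Rat S16 Schwann cells with beta-Lac driven by a PMP22 intronic element, compound-treated 24 h at 37 °C. LiveBLAzer FRET B/G read: 460 nm normalized to potassium clavulanate vs DMSO; 535 nm FRET as viability; concentration-effect curves classified.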

In assay [2] the test system is AA1029. In words: qHTS profiling for inhibitors of Plasmodium falciparum proliferation (AID 504749). Further: nearly all actives have a fitted effect of over 60% in size. To be noted: P. falciparum in erythrocytes, SYBR Green DNA, 72 h; series mostly up to 28.7 µM. The method, boiled down:
(§1)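 Three-day growth assay of blood-stage parasites in erythrocytes (0.3% parasitemia, 2.5% hematocrit) at 37 C, 5% CO2, quantified by SYBR Green DNA staining after overnight detergent lysis.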
In general terms: Quantitative high-throughput screening tests each substance at several concentrations.

For assay [3], the system named is AS120. Described as above. Conditions: P. falciparum in erythrocytes, SYBR Green DNA, 72 h; series mostly up to 28.7 µM. Put shortly:
as §1

Assay [4] concerns ATS189. The description is as above. Conditions: P. falciparum in erythrocytes, SYBR Green DNA, 72 h; series mostly up to 28.7 µM. Put shortly: as §1
Assay [5] concerns C2A. The description is as above. Conditions: P. falciparum in erythrocytes, SYBR Green DNA, 72 h; series mostly up to 28.7 µM. Put shortly:
as §1

The test system of assay [6] is CP217. The description is as above. Conditions: P. falciparum in erythrocytes, SYBR Green DNA, 72 h; series mostly up to 28.7 µM. Put shortly: as §1
For assay [7], the system named is CP237. Described as above. To be noted: P. falciparum in erythrocytes, SYBR Green DNA, 72 h; series mostly up to 28.7 µM. The method, boiled down:
as §1

Assay [8] concerns CP297. Described as above. To be noted: P. falciparum in erythrocytes, SYBR Green DNA, 72 h; series mostly up to 28.7 µM. The method, boiled down:
as §1

The test system of assay [9] is CP305. The description is as above. Conditions: P. falciparum in erythrocytes, SYBR Green DNA, 72 h; series mostly up to 28.7 µM. The method, boiled down: as §1
For assay [10], the system named is HB3. The assay is described as above. Conditions: P. falciparum in erythrocytes, SYBR Green DNA, 72 h; series mostly up to 28.7 µM. Put shortly:
as §1

Assay [11] concerns PC15. The description is as above. Conditions: P. falciparum in erythrocytes, SYBR Green DNA, 72 h; series mostly up to 28.7 µM. The method, boiled down: as §1
Assay [12] concerns TAB109. The description is as above. Conditions: P. falciparum in erythrocytes, SYBR Green DNA, 72 h; series mostly up to 28.7 µM. The method, boiled down:
as §1

The test system of assay [13] is CP194. The assay is described as above. Conditions: P. falciparum in erythrocytes, SYBR Green DNA, 72 h; series mostly up to 28.7 µM. The method, boiled down:
as §1

Assay [14] concerns CP250. The assay is described as above. To be noted: P. falciparum in erythrocytes, SYBR Green DNA, 72 h; series mostly up to 28.7 µM. Put shortly:
as §1

For assay [15], the system named is CP256. The assay is described as above. To be noted: P. falciparum in erythrocytes, SYBR Green DNA, 72 h; series mostly up to 28.7 µM. The method, boiled down: as §1
Assay [16] relates to PC49. Described as above. Conditions: P. falciparum in erythrocytes, SYBR Green DNA, 72 h; series mostly up to 28.7 µM. Put shortly: as §1
The subject of assay [17] is CP201. The assay is described as above. Conditions: P. falciparum in erythrocytes, SYBR Green DNA, 72 h; series mostly up to 28.7 µM. The method, boiled down:
as §1

Assay [18] deals with CP203. The description is as above. To be noted: P. falciparum in erythrocytes, SYBR Green DNA, 72 h; series mostly up to 28.7 µM. Put shortly:
as §1

Assay [19] deals with CP325. The assay is described as above. Conditions: P. falciparum in erythrocytes, SYBR Green DNA, 72 h; series mostly up to 28.7 µM. Put shortly:
as §1

The subject of assay [20] is CP268. The assay is described as above. To be noted: P. falciparum in erythrocytes, SYBR Green DNA, 72 h; series mostly up to 28.7 µM. The method, boiled down:
as §1
Potency means the concentration at half of the fitted maximal effect.

`C[C@]12CC[C@@H]3c4ccc(O)cc4C[C@@H](CCCCCCCCCS(=O)CCCC(F)(F)C(F)(F)F)C3[C@@H]1CC[C@@H]2O` (some centres undefined): in assay [1], the Potency entry is “inactive”. Further, the Potency was 7080 nM (active) in assay [2]; 2510 nM (active) in [3]; 7940 nM (active) in [4]; 10000 nM (active) in [5]; 8910 nM (active) in [6]; 5010 nM (active) in [7]. Also, the Potency was 4260 nM (active) in assay [8]; 10700 nM (active) in assay [9]; 5010 nM (active) in assay [10]; 11200 nM (active) in [11]; 10000 nM (active) in assay [12].
On to `CC(=O)C1(O)Cc2c(O)c3c(c(O)c2C(OC2CC(N)C(O)C(C)O2)C1)C(=O)c1c(O)cccc1C3=O` (centres undefined), for which the Potency in assay [1] was 99.9 nM (active); in [2] it was 5010 nM (active); in assay [3], 4470 nM (active); in assay [4], 8910 nM (active); in assay [5], 8910 nM (active); in assay [13], 12000 nM (active). Also, the Potency is 10000 nM (active) in assay [6]; 2820 nM (active) in assay [7]; 11200 nM (active) in assay [14]; 10000 nM (active) in assay [15]; 6310 nM (active) in assay [10]; 11200 nM (active) in assay [11]. In addition, the Potency in assay [16] was 6310 nM (active); in assay [12] it was 5620 nM (active).
`C[C@]12C=CC(=O)N[C@@H]1CC[C@@H]1C2CC[C@]2(C)C(C(=O)Nc3cc(C(F)(F)F)ccc3C(F)(F)F)CC[C@@H]12` (some centres undefined): the Potency entry in assay [1], in assay [2], in assay [3], in [4], in assay [5] and in assay [13] was “inactive” in each case. Besides, the Potency entry in assay [17], in [18], in assay [6], in assay [14], in [15] and in assay [19] was “inactive” each time. Besides, the Potency result in assay [11] and in [12] was “inactive” throughout. The Potency in [7] is 5010 nM (active).
For the compound `CC(C)C(=O)OCC(=O)[C@@]12OC(C3CCCCC3)O[C@@H]1CC1C3CCC4=CC(=O)C=C[C@]4(C)C3[C@@H](O)C[C@@]12C` (some centres undefined), the Potency result in assay [1] is “inactive”. Also, the Potency in assay [2] is 891 nM (active); in assay [3], 794 nM (active); in assay [4], 891 nM (active); in assay [5] it was 1260 nM (active); in assay [6], 794 nM (active); in [7] it was 1410 nM (active). Also, the Potency in [14] was 1120 nM (active); in assay [15], 1120 nM (active); in [9], 849 nM (active); in assay [10], 1120 nM (active); in assay [11] it was 1580 nM (active); in assay [16] it was 1120 nM (active). Also, in [12], the Potency was 708 nM (active).
For the compound `CC1(C)CC1C(=O)N/C(=C/CCCCSCC(N)C(=O)O)C(=O)O` (centres undefined), the Potency entry in [2], in [3], in assay [4], in assay [5], in [13] and in [17] was “inactive” each time. For the same compound, the Potency result in [18], in assay [6], in assay [7], in assay [14], in assay [15] and in assay [20] was “inactive” each time. The Potency entry in assay [8], in [9], in [19], in assay [10], in assay [11] and in assay [16] was “inactive” throughout. For the same compound, the Potency result in assay [12] is “inactive”.
As to `CCC(C(=O)C(C)C(O)C(C)CCc1ccc(C)c(O)c1C(=O)O)C1OC(CC)(C2CC[C@@](O)(CC)C(C)O2)CC1C` (some centres undefined), the Potency is 6300 nM (active) in assay [1]; 708 nM (active) in assay [2]; 398 nM (active) in assay [3]; 1260 nM (active) in assay [4]; 794 nM (active) in assay [5]; 849 nM (active) in assay [13]. Moreover, the Potency is 1070 nM (active) in [17]; 849 nM (active) in assay [18]; 1000 nM (active) in assay [6]; 562 nM (active) in [7]; 1000 nM (active) in assay [14]; 1000 nM (active) in [15]. For the same compound, the Potency in [20] is 849 nM (active); in assay [8], 601 nM (active); in assay [9] it was 675 nM (active); in assay [19] it was 953 nM (active); in [10], 631 nM (active); in assay [11], 1410 nM (active). Further, the Potency in [16] was 2000 nM (active); in assay [12] it was 891 nM (active).
